Reference: ChEMBL document CHEMBL3988442, “University of Dundee, Small-Polar-MMV Screening Library” (2021)
The campaign covered roughly 48,000 compounds. About 13,000 (27%) showed an effect of 50% or more. Some of the results follow.

These compounds were tested on Wolbachia pipientis (assay: Anti-Wolbachia Cell-Based Screen). Details: 5 µM.
Format: functional
Set-up: scale not given: in the data most compounds retested in dose-response had high values

| SMILES | Percent Effect |
| --- | --- |
| NCC1CCCCN1Cc1cc(O)c2cccc(F)c2n1 (stereo unspecified) | -47.52% |
| CN(C)C(=O)N1CCN(c2ccc(Cl)nn2)C(=O)C1 | 97.53% |
| COc1cccc(C(=O)NC(c2ccccn2)[C@H]2CC[C@H](CN)CC2)c1 (stereo partly specified) | 98.61% |
| CN1Cc2nnc(C3CCOCC3)n2C(Cc2c[nH]cn2)C1 (stereo unspecified) | -4.297% |
| CCc1nc(CN2CCCC(N(C)CCc3cccs3)C2)no1 (stereo unspecified) | 105.7% |
| Cc1ccc(CN(C)Cc2ncc(C(C)(C)C)o2)o1 | 106.2% |
| O=C(NCCSCc1ccc(Br)s1)C1CCCN(c2cnccn2)C1 (stereo unspecified) | 1.609% |
| Cc1cc(C)nc(CN(C)C(=O)c2cccc(CCC(C)(C)O)c2)c1 | 33.03% |
| O=C(NCC1CCN(CCc2ccccc2)C1)NCC1(O)CCC1 (stereo unspecified) | -8.264% |
| CN(C)S(=O)(=O)N1CCC(c2c(C(N)=O)sc3ccccc23)C1 (stereo unspecified) | 94.67% |
| O=C(CCc1ccco1)Nc1ccc(Br)cn1 | -1.221% |
| Cc1ccc2c(ccn2CC(=O)NC[C@@H]2CCCN3CCCC[C@H]23)c1 | 4.302% |
| Cc1ncsc1CCC(=O)NCc1cc2n(n1)CCNC2 | -3.955% |
| CCc1ncnc2c1CCN(C(=O)c1ccncc1F)CC2.O=C(O)C(F)(F)F | 6.56% |
| CC(C)N1CCCC(CN(C)c2ccc(Cn3ccnc3)cn2)C1 (stereo unspecified) | -1.53% |
| CCc1n[nH]c(SCC(=O)N2CCc3[nH]nc(C4CCC4)c3C2)n1 | -5.998% |
| Cc1cc(NC(=O)NCCc2ccc3c(c2)OCCO3)n(C)n1 | -3.946% |
| CCc1noc(C(C)N2CCN(CCc3ccncc3)CC2)n1 (stereo unspecified) | 0.707% |
| C[C@@H]1CN(S(=O)(=O)N2CCCC2)CC[C@@]1(O)C1CCOCC1 | -9.489% |
| Cc1ccc2c(c1)nc1n2[C@@H](CNC(=O)c2ccccn2)COC1 | 6.729% |
| O=C(O)C(F)(F)F.O=C1CO[C@@H]2CN(CC3CC3)C[C@H]2N1Cc1cccc(F)c1 | 2.959% |
| Cc1ccc(NS(=O)(=O)c2cnn(Cc3ccccc3)c2)c(C(=O)O)c1 | 100.3% |
| CN(CCn1nc2ccccn2c1=O)CC(=O)N(C)C1CCCCC1 | 82.2% |
| Cc1ccnc(OC[C@]23COC[C@H]2CN(C(=O)C2=CCCCC2)C3)n1 | 104.7% |

| SMILES | Percent Effect |
| --- | --- |
| Cc1noc(CNc2ccc(OC(F)F)cc2OC(F)F)n1 | -10.63% |
| FC(F)(F)c1nc(NC2CCCC2)c2ccccc2n1 | 1.763% |
| Cc1noc(CS(=O)(=O)C/C=C/c2ccccc2)n1 | -7.047% |
| CN(C)C(=O)CN1C[C@@H]2CC[C@H](C1)N(Cc1c(F)cccc1Cl)C2 | -24.65% |
| Cc1csc(C2CCCN(C(=O)c3cc(Cl)c[nH]3)C2)n1 (stereo unspecified) | -0.3257% |
| Cc1cc(CN2CCN(c3ccc4nncn4n3)CC2)no1 | 96.25% |
| O=C(c1cccn2ccnc12)N1CCCN(c2cccnn2)CC1 | -3.729% |
| CCC1(CO)CCCN(C(=O)c2ccc(N3CCN(C)CC3)cc2)C1 (stereo unspecified) | -10.61% |
| CCOC(=O)NC(CNC(=O)c1cc(Cl)ccn1)CC(C)C (stereo unspecified) | 7.591% |
| Cc1cnn(CC2CCCN2CC(=O)N(C)Cc2cnn(C)c2)c1 (stereo unspecified) | -0.6585% |
| O=c1ccn(Cc2nc(-c3ccccc3F)cs2)c(=O)[nH]1 | -9.097% |
| Cc1cc(C[C@@H]2COC[C@@H]2NC(=O)CCN2Cc3ccccc3C2)on1 | -14.09% |
| CN1CCCN(C(=O)c2cnc(C(C)(C)C)nc2O)CC1 | -12.59% |
| CCc1cc(NCCC(F)(F)F)nc(N2CCOCC2)n1 | -15.1% |
| CN1CCCN(C(=O)c2cccc(S(=O)(=O)NCC3(C)COC3)c2)CC1 | -12.18% |
| c1cnc(CC2CCN(c3cnccn3)CC2)cn1 | 139.5% |
| Cc1ncc(-c2ccccn2)c(CCNC(=O)CCC2CCCO2)n1 (stereo unspecified) | 93.7% |
| O=S(=O)(NC1CC1)c1cccc(Br)c1 | -14.81% |
| Cn1ccnc1CN1CCC2(CC1)CN(c1ccccn1)CCO2.O=C(O)C(F)(F)F.O=C(O)C(F)(F)F | -7.538% |
| O=C(NC[C@]12COC[C@H]1CN(CC1CCOCC1)C2)c1ccco1.O=C(O)C(F)(F)F | 6.419% |
| Cn1cncc1-c1nnc([C@H]2CCN(Cc3cccnc3)C2)o1 | -10.77% |
| Cc1cnn(C(C)C2CC2)c1NC(=O)c1ncccc1O (stereo unspecified) | 16.76% |
| Cc1ccc(C(=O)N2CCC3(CC2)c2ccccc2[C@@H](N)[C@@H]3O)cc1F | -5.913% |
| CCCC1c2cccn2CCN1C(=O)c1cc(CC)no1 (stereo unspecified) | 123.5% |

| SMILES | Percent Effect |
| --- | --- |
| CCOC(=O)N1CCC(NCC2CCN(c3cnn(C)c(=O)c3)C2)CC1 (stereo unspecified) | -6.682% |
| Cc1ccc(CN2CCc3c(nnn3C)C2COCc2ccccc2)s1.O=C(O)C(F)(F)F (stereo unspecified) | -9.551% |
| COc1cccc(N2CCN(C(=O)C(OC)c3ccccc3)CC2=O)c1 (stereo unspecified) | 13.04% |
| OC1(CN2CCCC2)COCCN(c2noc(-c3ccccc3)n2)C1 (stereo unspecified) | -20.3% |
| CCN(CC)C(=O)Cn1cc(C(=O)NCCc2nc(C)c(C)s2)nn1 | -0.7768% |
| Cc1noc(C)c1CN(C)C(=O)NC1CCN(C2CC2)CC1 | -39.67% |
| CNS(=O)(=O)CC1CCCN1C(=O)c1cccc(Cl)c1 (stereo unspecified) | -8.436% |
| CCOC(=O)CCNC(=O)N1CCOC(Cc2cccc(OC)c2)C1 (stereo unspecified) | -8.536% |
| COCCN(C(=O)c1ccc(OC)cc1)c1ccc(C#N)cc1 | 3.07% |
| Cc1cc2cc(CNC3CCN(CC4CCOC4)CC3)oc2cc1C (stereo unspecified) | -8.178% |
| Cc1ccc(C(=O)N2C[C@@H]3CN(c4ncccn4)C[C@@H]3C2)cc1 | 3.247% |
| FC(F)(F)c1cccc(CN2CCOC[C@H](Oc3cccnc3)C2)c1 | -1.353% |
| c1ccc(Cn2cccn2)c(CNCC2CNc3ccnn3C2)c1 (stereo unspecified) | 2.44% |
| CC(C)(C)OC(=O)NC(C)(C)c1noc(Cn2ccnc2)n1 | 11.22% |
| Cc1ccc(C(=O)N(C)CC(=O)Nc2cccc(C)n2)cn1 | -9.643% |
| Brc1cnc(NCCCOCC2CCOC2)nc1 (stereo unspecified) | -7.311% |
| CN(Cc1nccn1C)C1CCCN(CCCc2ccccc2)C1 (stereo unspecified) | 7.706% |
| COCCN1CCN(Cc2ccc(OCc3nccn3C)cc2)CC1 | 100.2% |
| CN(C)C(=O)NCc1cc2n(n1)CCCN(C[C@H]1[C@@H]3CNC[C@@H]31)C2 | -16.67% |
| CCCN1CCC(N2CCN(c3cc(C)nc(COC)n3)CC2)CC1 | -8.34% |
| CCCN1C(=O)[C@@H]2[C@@H](CCN2C(=O)COC)N(Cc2cccs2)C1=O | 27.38% |
| CCn1ccnc1CN(C)C1CCCN(CCc2ccccc2)C1 (stereo unspecified) | 17.47% |
| NC(=O)C1CCN(Cc2ccc(S(=O)(=O)N3CCCC3)o2)CC1 | -8.364% |
| CC(C)c1nc(C2CCCN(c3cnc4ccccc4n3)C2)no1 (stereo unspecified) | 3.044% |

| SMILES | Percent Effect |
| --- | --- |
| CNS(=O)(=O)c1ccc(CN2CCN3CCNC(=O)C3C2)cc1 (stereo unspecified) | -0.7065% |
| FC1(F)CCN(Cc2ccccn2)CC12CCN(c1ncccn1)C2.O=C(O)C(F)(F)F (stereo unspecified) | 99.55% |
| O=C(NCC(O)c1ccc(F)cc1F)c1cccc(F)c1 (stereo unspecified) | -1.094% |
| CCc1c(C)nc2ccccc2c1N1CCC(NC(C)=O)CC1 | 12.09% |
| COc1ccc(C(=O)N2CCN(c3cc(CCN)nc(C)n3)CC2)cc1 | -1.227% |
| O=C(NCc1ccco1)[C@@H]1CC[C@@H]2[C@@H](CCN2CC2CC2)O1.O=C(O)C(F)(F)F | -3.769% |
| Cc1cccc(C(=O)N2CCCC2)c1NCC(=O)NC1(C#N)CCCC1 | -7.992% |
| COc1cccc(C(C(=O)O)N(C)Cc2ccc(C)o2)c1 (stereo unspecified) | 105.1% |
| CCC(C)NC(=O)c1ccc(CNC(=O)CCC(C)C)cc1 (stereo unspecified) | 19.34% |
| Cc1cc(C(=O)NCCN2CCCCC2)nn1C(C)(C)C | 88.73% |
| CC1CCCN(c2ncc(C(=O)NCc3ccc(F)c(Cl)c3)c(N)n2)C1 (stereo unspecified) | 73.04% |
| CCc1cnc(N2C[C@H]3C[C@H](C(=O)N4CCOCC4)[C@@H](C2)O3)nc1.O=C(O)C(F)(F)F | 104.4% |
| Cc1nn(C)c(Cl)c1C1CCCN1C(=O)c1cnccn1 (stereo unspecified) | 91.27% |
| Cc1cc(C(=O)N2C[C@@H]3[C@@H](CN(C)CCc4ccccn4)[C@@H]3C2)c(C)o1 | -1.529% |
| CCOCc1nc(-c2ccc(F)cc2Cl)n(C2CCN(C)CC2)n1 | 110.7% |
| O=C(c1cccc(CNCC2CNc3ccnn3C2)c1)N1CCCC1 (stereo unspecified) | 2.865% |
| Clc1cccc(-c2noc(CCN3CCN(c4ccncc4)CC3)n2)c1 | 4.288% |
| Oc1ncccc1-c1nc(-c2cccc(CN3CCOCC3)c2)no1 | -1.647% |
| Cc1cc(NC(=O)CN2CCn3c(nnc3C(C)C)C2)no1 | 1.243% |
| COc1cccc2c1OCC(C(=O)N(C)CCCc1cnn(C)c1)C2 (stereo unspecified) | -4.921% |
| CN(C)Cc1ccnc(C2CCCN2Cc2cccc(F)c2F)n1 (stereo unspecified) | 111% |
| CN(CCO)C(=O)Nc1ccn(-c2cccc(C(F)(F)F)c2)n1 | -1.058% |
| COc1ccc(Br)cc1SCCS(C)(=O)=O | 106.5% |
| O=c1c2ccc(C(F)(F)F)cc2ncn1CCCN1CCCCC1CO (stereo unspecified) | 127.8% |
